# Where “and” joins values, the source holds several entries; their conditions need not be identical. Identical values can stand only once.
# Assays:
# Experiment in all cases: growth inhibition (% activity, log2 RLU normalised to DMSO / staurosporine); higher = more growth inhibition
# Settings in all cases: 33 µM
# [1] = test system: DIPGX29 (H3.3 K27M diffuse intrinsic pontine glioma line)
# In short: (§1)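 Approved drugs were tested in triplicate at a single final concentration of about 33 μM for 7 days at 37 °C, 5% CO2, on pHGG cell lines and H9-derived neural stem cells. Readout was CellTiter-Glo luminescence, log2-transformed and scaled per plate to % activity between solvent and positive control wells. The median over replicates gives the growth-inhibition value.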
# [2] = test system: DIPGX37 (H3.3 K27M diffuse intrinsic pontine glioma line)
# In short: as §1
# [3] = test system: DIPGX7 (H3.3 K27M diffuse intrinsic pontine glioma line)
# In short: as §1
# [4] = test system: DIPGX9 (diffuse intrinsic pontine glioma line)
# In short: as §1
# [5] = test system: HGGX39 (paediatric high-grade glioma line)
# In short: as §1
# [6] = test system: HGGX6 (H3.3 G34R paediatric high-grade glioma line)
# In short: as §1
# [7] = test system: HNSC
# In short: as §1
# [8] = test system: SUDIPGIV (diffuse intrinsic pontine glioma line)
# In short: as §1
# [9] = test system: SUDIPGVI (diffuse intrinsic pontine glioma line)
# In short: as §1
# [10] = test system: SUDIPGXIII (diffuse intrinsic pontine glioma line)
# In short: as §1
Compound,growth inhibition [1],growth inhibition [2],growth inhibition [3],growth inhibition [4],growth inhibition [5],growth inhibition [6],growth inhibition [7],growth inhibition [8],growth inhibition [9],growth inhibition [10]
CC(=O)OC1CN2CCC1CC2 (stereo not drawn),-0.533%,1.16%,0.391%,1.28%,1.15%,-1.32%,2.31%,-0.883%,1.26%,0.846%
COC(=O)C1=CCCN(C)C1,2.02%,4.11%,0.892%,1.35%,1.54%,1.61%,1.06%,0.353%,3.57%,1.1%
C=CC[C@]1(O)CC[C@H]2[C@@H]3CCC4=CC(=O)CCC4=C3C=C[C@@]21C,1.35%,1.67%,-0.403%,1.01%,1.7%,1.91%,2.23%,1.08%,1.88%,2.31%
C#C[C@]1(O)C=C[C@H]2[C@@H]3CCC4=CC(=O)CC[C@@H]4[C@H]3CC[C@@]21CC,1.62%,0.668%,0.599%,1.55%,1.48%,3.32%,0.901%,0.673%,1.89%,0.6%
CC(C)N(CCNC(=O)CN1CCCC1=O)C(C)C,2.94%,3.86%,1.76%,4.77%,3.31%,3.19%,1.2%,-0.694%,3.19%,2.1%
C[C@@H]1CC[C@H]2[C@@H](C)C(=O)O[C@@H]3O[C@@]4(C)CC[C@@H]1[C@]32OO4,3.47%,-0.962%,4.12%,4.81%,4.98%,4.39%,14.5%,12.8%,-4.44%,20.5%
C=CCN.ClCC1CO1 (stereo not drawn),0.23%,-1.75%,1.62%,1.51%,2.03%,-0.039%,0.544%,0.558%,1.49%,0.672%
C#C[C@]1(O)CC[C@H]2[C@@H]3CCC4=CC(=O)CC[C@]4(C)[C@H]3CC[C@@]21C,0.66%,2.06%,2.92%,3.05%,1.6%,0.344%,5.86%,0.623%,2.6%,0.296%
CN(C)[C@@H]1C(=O)C(C(N)=O)=C(O)[C@@]2(O)C(=O)C3=C(O)c4c(O)ccc(Cl)c4[C@@](C)(O)[C@H]3C[C@@H]12,3.18%,4.29%,3.71%,3.16%,4.59%,3.5%,2.92%,2.12%,3.1%,-1.15%
O=c1[nH]c2ccccc2n1CCCN1CCC(n2c(=O)[nH]c3cc(Cl)ccc32)CC1,1.24%,-0.863%,0.225%,-0.635%,3.76%,1.12%,1.78%,-1.4%,-2.62%,-2.52%
CN(C)[C@@H]1C(=O)C(C(N)=O)=C(O)[C@@]2(O)C(=O)C3=C(O)c4c(O)cccc4[C@@](C)(O)[C@H]3[C@H](O)[C@@H]12,0.568% and -1.27%,1.33% and -2.42%,0.754% and -1.23%,1.93% and -1.22%,2.88% and -0.945%,1.26% and -1.1%,0.393% and 0.992%,2.12% and -1.5%,-1.25% and -0.24%,1.12% and 0.41%
C[C@]12CCC(=O)C=C1C=C[C@@H]1[C@@H]2CC[C@@]2(C)[C@H]1CC[C@@]2(O)CCC(=O)O,0.155%,-0.641%,2.17%,1.05%,0.878%,-0.966%,37.3%,-0.186%,-0.451%,-0.386%
CCC1(C)CC(=O)NC(=O)C1,-3.05%,-2.24%,4.09%,-2.78%,-4.36%,-4.73%,7%,-2.82%,-6.09%,-0.846%
CC(C)NCC(O)c1ccccc1Cl (stereo not drawn),0.364%,-1.04%,-0.863%,-0.306%,2.3%,1.8%,-2.5%,0.901%,0.486%,-0.265%
Cc1cc(O)ccc1Cl,-0.668%,0.714%,0.716%,-0.222%,0.78%,0.216%,-2.46%,-0.746%,0.283%,0.848%
CN1C(=O)COc2c(C(=O)NC3CN4CCC3CC4)cc(Cl)cc21 (stereo not drawn),2.11%,3.22%,1.36%,3.07%,2.32%,3.19%,0.849%,-0.021%,3.53%,1.12%
CN(C)C(=O)Oc1cccc([N+](C)(C)C)c1,-3.32%,0.574%,-0.239%,-1.38%,-0.512%,-1.84%,-0.376%,-1.46%,-1.83%,1.72%
CCCCCCCCCCCCCCCC[n+]1ccccc1,59.1%,58.4%,62.7%,52.2%,59.6%,35.8%,76.6%,55.8%,62.8%,72.8%
COc1ccc(C(=O)N2CCCC2=O)cc1,0.75%,0.424%,2.24%,0.251%,-0.804%,-0.258%,0.808%,-2.06%,-5.15%,-1.15%
C/C=C(\C)C(=O)N[C@@H](c1ccccc1)[C@@H](O)C(=O)O[C@H]1C[C@@]2(O)[C@@H](OC(=O)c3ccccc3)[C@@H]3[C@]4(OC(C)=O)CO[C@@H]4C[C@H](O)[C@@]3(C)C(=O)[C@H](OC(C)=O)C(=C1C)C2(C)C,11.3%,8.35%,8.08%,23.2%,33.6%,19.9%,59.9%,37%,0.972%,4.19%

Compound,growth inhibition [1],growth inhibition [2],growth inhibition [3],growth inhibition [4],growth inhibition [5],growth inhibition [6],growth inhibition [7],growth inhibition [8],growth inhibition [9],growth inhibition [10]
CC(=O)OC12COC1CC(O)C1(C)C(=O)C(O)C3=C(C)C(O)CC(O)(C(OC(=O)c4ccccc4)C21)C3(C)C (stereo not drawn),7.46%,3.33%,4.76%,9.41%,14.7%,6.8%,11.9%,21.5%,1.87%,3.01%
COc1ccc(C(CN(C)C)C2(O)CCCCC2)cc1 (stereo not drawn),1.29%,1.34%,1.7%,0.288%,0.682%,-0.233%,1.61%,0.0945%,-1.13%,-0.0836%
CN1C2CC(O)CC1C1OC12 (stereo not drawn),-2.42%,-0.452%,-1.33%,0.803%,-1.67%,-0.472%,-2.89%,-1.37%,-0.226%,
O=P1(NCCCl)OCCCN1CCCl (stereo not drawn),-2.21%,-0.766%,5.61%,0.389%,3.87%,-0.383%,-5.21%,-2.15%,-7.65%,-1.43%
O=C(O[C@H]1C[N+]2(CCCOc3ccccc3)CCC1CC2)C(O)(c1cccs1)c1cccs1,-1.76%,-1.33%,-0.665%,-1.04%,-0.0721%,-0.623%,3.39%,-1.77%,-5.53%,0.0508%
CN1C(=O)CCS(=O)(=O)C1c1ccc(Cl)cc1 (stereo not drawn),0.502%,0.814%,0.531%,1.13%,2.2%,1.29%,2.59%,0.226%,-0.17%,-0.0547%
C[N+]1(C)[C@@H]2C[C@@H](OC(=O)[C@H](CO)c3ccccc3)C[C@H]1[C@@H]1O[C@@H]12,-0.834%,1.29%,0.707%,0.849%,2.27%,2.07%,-1.37%,-0.286%,0.639%,0.798%
CC(NC(C)(C)C)C(=O)c1cccc(Cl)c1 (stereo not drawn),-0.525%,-0.598%,-1.27%,0.229%,1.55%,0.445%,-1.56%,0.0304%,-0.145%,0.264%
CCCN1C[C@H](CSC)C[C@@H]2c3cccc4[nH]cc(c34)C[C@H]21,-0.00648%,-1.76%,-0.373%,-0.427%,1.29%,2.2%,-2.99%,0.236%,0.348%,-3.14%
CNCC(=O)c1ccc(O)c(O)c1,-1.95%,2.52%,-0.724%,-0.688%,0.248%,-0.714%,-1.87%,0.154%,-1.65%,3.12%
CC[C@@]1(O)C(=O)OCc2c1cc1n(c2=O)Cc2cc3ccccc3nc2-1,11.8%,-1.33%,11.4%,14.7%,39.5%,13.4%,65.8%,46.6%,2.42%,2.77%
C[N+]1(C)CCCC(OC(=O)C(O)(c2ccccc2)c2ccccc2)C1 (stereo not drawn),-0.577%,0.259%,-0.262%,0.527%,-0.329%,-1.01%,20.4%,-0.578%,-2.44%,-1.44%
Nc1nc(N)nc(NC2CC2)n1,0.786%,3.68%,1.03%,0.525%,0.614%,-0.225%,1.21%,1.07%,2.19%,0.454%
CC(=O)O[C@H]1C[C@@H]2CC[C@@H]3[C@H](CC[C@@]4(C)[C@H]3C[C@H]([N+]3(C)CCCCC3)[C@@H]4OC(C)=O)[C@@]2(C)C[C@@H]1[N+]1(C)CCCCC1,-1.09%,0.743%,-0.188%,0.99%,-0.431%,1.2%,-0.41%,-0.385%,0.196%,
Cc1cc(C(C#N)c2ccc(Cl)cc2)c(Cl)cc1NC(=O)c1cc(I)cc(I)c1O (stereo not drawn),-4.52%,-1.84%,-0.384%,-2.01%,-0.728%,-4.74%,4.96%,-0.00583%,-3.36%,3.29%
CCOC(=O)c1cncn1[C@H](C)c1ccccc1,1.12%,2.21%,2.54%,2.62%,1.86%,2.36%,3.19%,-0.15%,2.48%,0.0732%
CC(O)(CS(=O)(=O)c1ccc(F)cc1)C(=O)Nc1ccc(C#N)c(C(F)(F)F)c1 (stereo not drawn),0.345%,-1.44%,1.23%,0.462%,1.55%,0.395%,-0.177%,-0.994%,2.38%,1.16%
C[C@]12CC[C@H]3[C@@H](CC[C@@]45O[C@@H]4C(O)=C(C#N)C[C@]35C)[C@@H]1CC[C@@H]2O,0.975%,-2.98%,3.34%,-0.94%,3.74%,0.2%,-3.23%,-0.766%,-0.488%,-1.34%
C=C(C)[C@@H]1[C@H]2OC(=O)[C@@H]1[C@]1(O)C[C@H]3O[C@]34C(=O)O[C@H]2[C@]14C,-0.435%,1.09%,-0.608%,0.386%,1.14%,0.986%,-1.08%,-0.711%,2.74%,0.384%

# Reference: the supplement of paper PMC8253809
